Rows were chosen to be rich in hits. Some 1.3% of all compounds tested hit in one or more screens of this group.
KCNH2 3.1 block = blocks the human KCNH2 3.1 channel isoform; U2OS KCNH2 3.1, thallium flux FluxOr; stronger effect = lower value; activity change, % (tested at about 1.8 µM); actives 0.95% (n = 340,000); AID 720553;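 active = maximum activity change below -70%; inconclusive = maximum activity change from -70% to -50%; inactive = maximum activity change above -50%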;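 note: thallium influx rate constant from kinetic fluorescence after stimulation buffer; % is set by controls: 0 for no effect and ±100 for the full control effect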
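Normalized rate constant (relative to positive and negative DMSO controls) derived from a 2 min kinetic fluorescence read after stimulation; U2OS cells expressing the 3.1 isoform via virus at 1.77 x 10^8 /mL.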
TRPV1 ag = human TRPV1 agonism; Q8NER1; TRPV1-expressing cells, Fluo-8 calcium influx, agonist mode; activation, % at 8.33 µM; actives 0.19% (n = 320,000); in the data active = activation above about 80%; inconclusive = between about 30% and that limit; note: 0% is about no effect
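Fluo-8 calcium influx in TRPV1-expressing cells, kinetic read (ex 480/em 520 nm). Compound added and read 3 min for agonist activity, followed by capsaicin at EC20 final and 2 min further read for enhancement.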
TRPV1 PAM = enhances activation of the human vanilloid receptor TRPV1; Q8NER1; TRPV1-expressing cells, Fluo-8 calcium influx, capsaicin EC20 potentiation; potentiation, % at 8.33 µM; actives 0.02% (n = 320,000); AID 540277; in the data active = potentiation above about 80%; inconclusive = between about 30% and that limit; note: 0% is about no effect
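TRPV1-expressing cells were cultured overnight at 35.5C and loaded with Fluo-8 calcium dye for 40 to 90 min at room temperature. After a 10 s baseline, compound was added and calcium influx was read kinetically for 3 min (ex 480/em 520 nm).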
hERG WT inh = KCNH2 (human, wildtype) channel inhibition; Q12809; U2OS, BacMam KCNH2, thallium flux FluxOr; stronger effect = lower value; activity change, % at 1.84 µM; actives 0.37% (n = 340,000);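 active = maximum activity change below -70%; inconclusive = maximum activity change between -70% and -50%; inactive = maximum activity change above -50%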; note: % is set by controls: 0 for no effect and ±100 for the full control effect
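U2OS cells transduced with wild-type KCNH2 virus are loaded with FluxOr dye for 45 min, and thallium flux is measured in kinetic reads before and after stimulation buffer. Rate constants are normalized to DMSO controls.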
* marks the source's active call; other numbers are inactive results.

CCCC(=O)N1CCN(c2ccc(NC(=O)c3cccs3)cc2Cl)CC1 was read as KCNH2 3.1 block 7, TRPV1 ag 4, TRPV1 PAM -3 and hERG WT inh -6.
For Cc1cc(C)cc(NC(=O)Nc2ccc(-n3ccc(C(F)(F)F)n3)cc2)c1 the results were KCNH2 3.1 block -3, TRPV1 ag -4, TRPV1 PAM -9 and hERG WT inh 10.
For Fc1cccc(-c2cc3nc4c(c(N5CCOCC5)n3n2)CCCC4)c1 the results were KCNH2 3.1 block -2, TRPV1 ag inconclusive, TRPV1 PAM -4 and hERG WT inh -8.
`Cc1ccc(CN2CCN(CCCc3ccccc3)CC2CCO)cc1` (stereo unspecified) gave KCNH2 3.1 block -75*, TRPV1 ag 4, TRPV1 PAM 0 and hERG WT inh 10.
CCOc1ccccc1NC(=O)CN(c1ccc(OC)c(OC)c1)S(=O)(=O)c1ccc(C)cc1 was read as KCNH2 3.1 block -108* and hERG WT inh -10.
Cc1ccc(N(C(C)C(=O)Nc2cc(Cl)ccc2Oc2ccccc2)S(C)(=O)=O)cc1 (stereo unspecified) was read as KCNH2 3.1 block -72*, TRPV1 ag 4, TRPV1 PAM -1 and hERG WT inh 5.
COCCCN(C(=S)Nc1cc(C)cc(C)c1)C(C)c1ccncc1 (stereo unspecified) was read as KCNH2 3.1 block -72*, TRPV1 ag -2, TRPV1 PAM 4 and hERG WT inh -2.
Screening Cc1cc(CN2CCCC(N3CCc4ccccc4C3)C2)cc(C)c1O (stereo unspecified) returned KCNH2 3.1 block 12, TRPV1 ag -3, TRPV1 PAM 3 and hERG WT inh 2.
For CCOC(=O)N1CCC(NC(=O)CS(=O)Cc2nc(-c3ccccc3C)oc2C)CC1 (stereo unspecified) the results were KCNH2 3.1 block -2, TRPV1 ag -4, TRPV1 PAM 12 and hERG WT inh -13.
Cc1ccc(C)c(OCC(=O)Nc2ccccc2N2CCCC2)c1 was read as KCNH2 3.1 block -12, TRPV1 ag 12, TRPV1 PAM -10 and hERG WT inh 5.
Screening O=c1oc2c(O)cccc2cc1-c1nc2ccccc2[nH]1 returned KCNH2 3.1 block -14, TRPV1 ag 85*, TRPV1 PAM 0 and hERG WT inh -28.
`Cc1ccc(S(=O)(=O)N(C)c2ccc(OCC(=O)OCc3nnc(-c4ccccc4)o3)cc2)cc1` gave KCNH2 3.1 block -88* and hERG WT inh 68.
For COC(=O)N/N=C(C)\C=C\c1ccco1 the results were KCNH2 3.1 block 11, TRPV1 ag 1 and TRPV1 PAM 16.
For N#C/C(C(N)=O)=C1/CCCN1Cc1ccccc1 the results were KCNH2 3.1 block -2 and hERG WT inh -10.
Screening COc1ccc(NC(=O)c2cc3ccccc3o2)cc1OC returned KCNH2 3.1 block 2, TRPV1 ag 22, TRPV1 PAM -25 and hERG WT inh -6.
Screening Cc1ccccc1NC(=O)N1CCN(C/C=C/c2ccccc2)CC1 returned KCNH2 3.1 block -86*, TRPV1 ag 7, TRPV1 PAM -3 and hERG WT inh 26.
For Cn1nc(-c2ccccc2)c(C(=O)Nc2ccc(C(F)(F)F)cc2)c1Cl the results were KCNH2 3.1 block -73*, TRPV1 ag 5, TRPV1 PAM -6 and hERG WT inh -5.
Fc1cccc(-c2cc3nc4c(c(NCc5ccco5)n3n2)CCCC4)c1 was read as KCNH2 3.1 block -78*, TRPV1 ag inconclusive, TRPV1 PAM -7 and hERG WT inh -10.
For Cc1ccc(/C=N/Nc2cc(C)nc(N3CCOCC3)n2)cc1 the results were KCNH2 3.1 block -14, TRPV1 ag inconclusive, TRPV1 PAM -28 and hERG WT inh 15.
`Cc1c(NC(=O)CSc2nnc(-c3ccncc3)n2C)c(=O)n(-c2ccccc2)n1C` gave KCNH2 3.1 block 3 and hERG WT inh 12.
Screening O=C(Nc1ccc(N2CCN(C(=O)c3ccccc3)CC2)cc1)c1cccs1 returned KCNH2 3.1 block -177*, TRPV1 ag 4, TRPV1 PAM 2 and hERG WT inh -136*.
O=C(NCCCN1CCCC1)c1cc(Sc2ccc(F)cc2)nc2ccccc12 was read as KCNH2 3.1 block -78*, TRPV1 ag 0, TRPV1 PAM -6 and hERG WT inh 42.
For COc1ccc(C(=O)NC2CCCCCC2)cc1S(=O)(=O)N1CCCC1 the results were KCNH2 3.1 block -19, TRPV1 ag 2, TRPV1 PAM 14 and hERG WT inh 0.
Screening C[C@H](CO)N1C[C@H](C)[C@@H](CN(C)Cc2ccc(Oc3ccccc3)cc2)Oc2ccc(NC(=O)Cn3cnnn3)cc2C1=O returned KCNH2 3.1 block 10 and hERG WT inh -273*.
CCCC(=O)N1CCN(c2ccc(NC(=O)c3cc4ccccc4o3)cc2Cl)CC1 was read as KCNH2 3.1 block -90*, TRPV1 ag 1, TRPV1 PAM -15 and hERG WT inh inconclusive.
For Cc1cccc(N2CCN(C(=O)c3ccccc3OCc3c(C)noc3C)CC2)c1C the results were KCNH2 3.1 block -4, TRPV1 ag inconclusive, TRPV1 PAM -17 and hERG WT inh -2.
Cc1ccc2c(CC(=O)Nc3ccc(N4CCN(C)CC4)cc3C)coc2c1 was read as KCNH2 3.1 block -83*, TRPV1 ag 6, TRPV1 PAM -7 and hERG WT inh 31.
`CCCCOCCCNS(=O)(=O)c1ccccc1` gave KCNH2 3.1 block 4, TRPV1 ag -7, TRPV1 PAM 10 and hERG WT inh 7.
For COc1ccc(/C=N/NC(=O)c2nnn(-c3nonc3N)c2-c2cccs2)c(OC)c1 the results were KCNH2 3.1 block -6, TRPV1 ag 1, TRPV1 PAM 2 and hERG WT inh -2.
Screening COCCN1CC(C(=O)NCc2ncccc2C)CCC1=O (stereo unspecified) returned KCNH2 3.1 block -22, TRPV1 ag -2, TRPV1 PAM -2 and hERG WT inh -8.
Screening Clc1ccc(C2=C3CCCCn4c(-c5ccccc5)c[n+](c43)C2)cc1 returned KCNH2 3.1 block -8, TRPV1 ag 7, TRPV1 PAM 8 and hERG WT inh -3.
Screening CCN(CC)CCCn1c2c(c(SCC(=O)Nc3ccccc3Cl)nc1=O)CCC2 returned KCNH2 3.1 block 0, TRPV1 ag 1, TRPV1 PAM -5 and hERG WT inh -14.
For Cc1nn(C)c(Cl)c1CN1CCCC(CO)(Cc2ccccc2)C1 (stereo unspecified) the results were KCNH2 3.1 block -85*, TRPV1 ag -1, TRPV1 PAM 3 and hERG WT inh 0.

Screening results: PubChem, National Center for Advancing Translational Sciences (NCATS)
